Reference: PubChem BioAssay AID1159580 (chemical genetic matrix, 2015)
About 2,000 (36%) of roughly 5,500 compounds were called active. Not shown: some 18% with an inconclusive outcome. The list shows a part of the results. A number with no mark means an inactive call. No stated cut-off is given here; in the data, active means normalized growth mostly below about 0.91 (no sharp cut-off); inconclusive means no clear call, values can overlap the other calls; inactive means mostly above about 0.92.

Test: chemical genetic growth profiling, strain panel (AID 1159580);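 further: tested at 20 µM; growth read once vehicle control cultures reached saturation at 30 °C; 1 = growth at the plate median or of vehicle wells; lower values mean less growth of the strain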
Details: S. cerevisiae deletion strains, growth OD

## COc1ccc(-c2cc(=O)c3c(OC)c(OC)c(OC)c(OC)c3o2)cc1
Locus YAL021C, strain ccr4, hits give low values
  normalized growth: 0.996
Locus YAL026C, strain drs2, hits give low values
  normalized growth: 0.846 (active)
Locus YAL030W, strain snc1, hits give low values
  normalized growth: 0.959
Locus YBL061C, strain skt5, hits give low values
  normalized growth: 0.792 (active)
Locus YBR009C, strain hhf1, hits give low values
  normalized growth: 0.91
Locus YBR023C, strain chs3, hits give low values
  normalized growth: 0.848 (active)
Locus YBR171W, strain sec66, hits give low values
  normalized growth: 0.961
Locus YBR231C, strain swc5, hits give low values
  normalized growth: 0.795 (active)
Locus YBR279W, strain paf1, hits give low values
  normalized growth: 0.942
Locus YCL011C, strain gbp2, hits give low values
  normalized growth: 0.907 (active)
Locus YCL016C, strain dcc1, hits give low values
  normalized growth: 0.911 (active)
Locus YCL061C, strain MRC1, hits give low values
  normalized growth: 0.918 (active)
Locus YCL069W, strain vba3, hits give low values
  normalized growth: 0.934
Locus YCR088W, strain abp1, hits give low values
  normalized growth: 0.937
Locus YDL005C, strain med2, hits give low values
  normalized growth: 0.985
Locus YDL040C, strain nat1, hits give low values
  normalized growth: 0.975
Locus YDR001C, strain nth1, hits give low values
  normalized growth: 0.959
Locus YDR069C, strain doa4, hits give low values
  normalized growth: 0.981
Locus YDR137W, strain rgp1, hits give low values
  normalized growth: 0.705 (active)
Locus YDR159W, strain sac3, hits give low values
  normalized growth: 0.931
Locus YDR195W, strain ref2
  normalized growth: 1.05
Locus YDR297W, strain sur2, hits give low values
  normalized growth: 0.954
Locus YDR334W, strain swr1, hits give low values
  normalized growth: 0.938
Locus YDR335W, strain msn5, hits give low values
  normalized growth: 0.915 (active)
Locus YDR392W, strain spt3, hits give low values
  normalized growth: 0.248 (active)
Locus YEL003W, strain gim4, hits give low values
  normalized growth: 0.964
Locus YEL037C, strain rad23, hits give low values
  normalized growth: 0.99
Locus YEL061C, strain CIN8 (second series), hits give low values
  normalized growth: 0.874 (active)
Locus YER015W, strain faa2, hits give low values
  normalized growth: 0.912 (active)
Locus YER016W, strain bim1, hits give low values
  normalized growth: 0.898 (active)
Locus YER111C, strain swi4, hits give low values
  normalized growth: 0.978
Locus YER155C, strain BEM2 (second series), hits give low values
  normalized growth: 0.51 (active)
Locus YFR010W, strain ubp6, hits give low values
  normalized growth: 0.967
Locus YGL167C, strain pmr1, hits give low values
  normalized growth: 0.972
Locus YGL173C, strain kem1, hits give low values
  normalized growth: 0.913
Locus YGL227W, strain vid30, hits give low values
  normalized growth: 0.87 (active)
Locus YGL240W, strain doc1, hits give low values
  normalized growth: 0.84 (active)
Locus YGL253W, strain hxk2, hits give low values
  normalized growth: 0.792 (active)
Locus YHR013C, strain ard1, hits give low values
  normalized growth: 0.887
Locus YHR027C, strain rpn1, hits give low values
  normalized growth: 0.974
Locus YHR030C, strain SLT2, hits give low values
  normalized growth: 1.02
Locus YHR079C, strain IRE1, hits give low values
  normalized growth: 1.02
Locus YHR142W, strain chs7, hits give low values
  normalized growth: 0.54 (active)
Locus YJL092W, strain hpr5, hits give low values
  normalized growth: 0.946
Locus YJL095W, strain BCK1 (second series), hits give low values
  normalized growth: 0.899 (active)
Locus YJL095W, strain BCK1, hits give low values
  normalized growth: 0.984
Locus YJL115W, strain asf1, hits give low values
  normalized growth: 0.977
Locus YJL129C, strain trk1, hits give low values
  normalized growth: 0.774 (active)
Locus YJL154C, strain vps35, hits give low values
  normalized growth: 0.996
Locus YJL164C, strain tpk1, hits give low values
  normalized growth: 0.933
Locus YJL166W, strain qcr8, hits give low values
  normalized growth: 0.801 (active)
Locus YJL187C, strain SWE1, hits give low values
  normalized growth: 0.922 (active)
Locus YJR066W, strain TOR1, hits give low values
  normalized growth: 0.964
Locus YKL160W, strain elf1, hits give low values
  normalized growth: 0.887 (active)
Locus YKR026C, strain gcn3, hits give low values
  normalized growth: 0.974
Locus YKR091W, strain srl3, hits give low values
  normalized growth: 0.986
Locus YLL001W, strain dnm1, hits give low values
  normalized growth: 0.922
Locus YLL026W, hits give low values
  normalized growth: 0.968
Locus YLL041C, strain sdh2, hits give low values
  normalized growth: 0.973
Locus YLR027C, strain aat2, hits give low values
  normalized growth: 0.892 (active)
Locus YLR113W, strain HOG1, hits give low values
  normalized growth: 0.96
Locus YLR221C, strain rsa3, hits give low values
  normalized growth: 0.889 (active)
Locus YLR258W, strain gsy2, hits give low values
  normalized growth: 0.944
Locus YLR262C, strain YPT6 (second series), hits give low values
  normalized growth: 0.692 (active)
Locus YLR320W, strain mms22, hits give low values
  normalized growth: 0.635 (active)
Locus YLR342W, strain FKS1, hits give low values
  normalized growth: 0.904 (active)
Locus YLR357W, strain rsc2, hits give low values
  normalized growth: 0.924
Locus YLR370C, strain arc18, hits give low values
  normalized growth: 0.862 (active)
Locus YLR384C, strain iki3, hits give low values
  normalized growth: 0.978
Locus YML120C, strain ndi1, hits give low values
  normalized growth: 0.948
Locus YMR058W, strain fet3, hits give low values
  normalized growth: 0.845 (active)
Locus YMR125W, strain sto1, hits give low values
  normalized growth: 0.899
Locus YMR129W, hits give low values
  normalized growth: 0.978
Locus YMR205C, strain PFK2, hits give low values
  normalized growth: 0.78 (active)
Locus YMR231W, strain pep5, hits give low values
  normalized growth: 1.01
Locus YNL071W, strain lat1, hits give low values
  normalized growth: 0.473 (active)
Locus YNL183C, strain NPR1, hits give low values
  normalized growth: 0.937
Locus YNL209W, strain ssb2, hits give low values
  normalized growth: 0.994
Locus YNL248C, strain rpa49, hits give low values
  normalized growth: 0.997
Locus YNL322C, strain KRE1 (second series), hits give low values
  normalized growth: 0.943
Locus YNR049C, strain mso1, hits give low values
  normalized growth: 0.985
Locus YOR001W, strain rrp6, hits give low values
  normalized growth: 0.962
Locus YOR070C, strain gyp1, hits give low values
  normalized growth: 0.961
Locus YOR080W, strain dia2, hits give low values
  normalized growth: 0.992
Locus YOR083W, strain WHI5, hits give low values
  normalized growth: 0.879 (active)
Locus YOR106W, strain vam3, hits give low values
  normalized growth: 0.837 (active)
Locus YOR231W, strain MKK1, hits give low values
  normalized growth: 1.02
Locus YOR265W, strain rbl2, hits give low values
  normalized growth: 0.94
Locus YOR270C, strain vph1, hits give low values
  normalized growth: 0.644 (active)
Locus YOR290C, strain snf2, hits give low values
  normalized growth: 0.886
Locus YPL051W, strain arl3, hits give low values
  normalized growth: 0.882 (active)
Locus YPL078C, strain atp4, hits give low values
  normalized growth: 0.791 (active)
Locus YPL106C, strain sse1, hits give low values
  normalized growth: 0.927
Locus YPL240C, strain hsp82, hits give low values
  normalized growth: 0.966
Locus YPL256C, strain CLN2, hits give low values
  normalized growth: 1.04
